# Measurements as given in PubChem BioAssay (Tox21).
# Activity calls are given as the source filed them. Calls follow the shape of the dose curve; as a rule, active = well fitted activation curve with a large enough effect in the repeat runs; inconclusive = weak or mixed curves; inactive = flat fitted curve, though single readings scatter.
# Assay: A CellTox Green Cytotoxicity Assay to monitor cytotoxicity in HepG2 cells - 0 hour (AID 1224882); also: nearly all actives have a fitted effect of over 35% in size
# Settings: CellTox Green fluorescence; series mostly up to 76.8 µM; cytotoxicity: at the top concentration
# From the text: National Center for Advancing Translational Sciences [NCATS]
# NIH Chemical Genomics Center [NCGC]
# U.S. Environmental Protection Agency [EPA]
# National Institutes of Environmental Health Sciences [NIEHS]
# National Toxicology Program [NTP]
# Cell-based models are critical for drug discovery. Determining the natural cytotoxic effects resulting from test compounds is an essential research activity. A CellTox Green Cytotoxicity Assay to monitor cytotoxicity in real time of continues cell culture during 40 hours of the compound treatment was used to screen Tox21 10K library compounds in HepG2 cells. CellTox Green Cytotoxicity Assay is a nonlytic, homogeneous, biofluorescent method to measure cytotoxicity in cell culture after experimental manipulation. The assay system uses a proprietary asymmetric cyanine dye that is excluded from viable cells but preferentially stains the dead cell's DNA. […] Viable cells produce no appreciable increases in fluorescence. Therefore, the fluorescence signal produced by the binding interaction with dead cell DNA is proportional to cytotoxicity.
# The mixture of HepG2 cell suspension and reagents were dispensed at 600cells/6 ul/well in 1536-well tissue culture treated black solid bottom plates using a Multidrop dispenser. After the assay plates were incubated at a 37 C/5% CO2 incubator for 5 hours, 23 nL of compounds dissolved in DMSO, positive and negative controls was transferred to the assay plate by a pintool work station. The plates were incubated at 37 C for 40 hours. The fluorescence intensity were measured at 0h, 8h, 16h, 24h, 32h and 40h time points using ViewLux plate reader during compound treatment.
# % is scaled to controls: 0 for no effect and ±100 for the full control effect.
row,SMILES,cytotoxicity
1,C[Si]1(C)N[Si](C)(C)N[Si](C)(C)N1,-6.27% (inactive)
2,O=S1(=O)CCCC1,-0.765% (inactive)
3,CCN(CCO)c1cccc(C)c1,-7% (inactive)
4,Cc1nc2ccccc2c(=O)o1,-0.133% (inactive)
5,CCCCOC(=O)C(C)OC(=O)CCC (stereo not given),-5.11% (inactive)
6,CC(=O)N(CC(O)CO)c1c(I)c(C(=O)NCC(O)CO)c(I)c(C(=O)NCC(O)CO)c1I (stereo not given),1.03% [at 35.3 µM] (inactive)
7,C[C@H](CCC(=O)O)[C@H]1CC[C@H]2[C@@H]3[C@H](O)C[C@@H]4C[C@H](O)CC[C@]4(C)[C@H]3C[C@H](O)[C@]12C,-9.61% [at 35.3 µM] (inactive)
8,CC(C)SCc1ccco1,-2.1% [at 35.3 µM] (inactive)
9,Cc1nc([N+](=O)[O-])cn1-c1ccc([N+](=O)[O-])cc1,3.47% [at 35.3 µM] (inactive)
10,NS(=O)(=O)c1cc2c(cc1Cl)NC(C(Cl)Cl)NS2(=O)=O (stereo not given),-0.373% [at 35.3 µM] (inactive)
11,CCC(C)(CCC(C)C)C(=O)[O-].CCC(C)(CCC(C)C)C(=O)[O-].[Zn+2] (stereo not given),0.23% (inactive)
12,CN(C)CCCNCCC#N,1.57% (inactive)
13,CCCCCC1Nc2cc(C(F)(F)F)c(S(N)(=O)=O)cc2S(=O)(=O)N1 (stereo not given),-0.0337% [at 35.3 µM] (inactive)
14,NCCc1ccn[nH]1,-1.95% [at 35.3 µM] (inactive)
15,O=S(=O)(O)CCO,-3.81% (inactive)
16,CN[C@@H]1[C@@H](O)[C@@H](O[C@@H]2[C@H](O)[C@H](O[C@H]3OC(CN)=CC[C@H]3N)[C@@H](N)C[C@H]2N)OCC1(C)O (stereo not given in full),-1.23% [at 35.3 µM] (inactive)
17,CCOC(=O)CC#N,-4.08% (inactive)
18,CCCCCCCCCCCCC1CO1 (stereo not given),-1.02% (inactive)
19,NC(Cc1c[nH]c2ccccc12)C(=O)O (stereo not given),-0.768% [at 35.3 µM] (inactive)
20,CCOC(=O)OCC/C(SC(=O)OCC)=C(\C)N(C=O)Cc1cnc(C)nc1N,-12.5% [at 35.3 µM] (inactive)

row,SMILES,cytotoxicity
1,CCNC(=O)NCCCOc1cccc(CN2CCCCC2)c1,16.6% [at 35.3 µM] (inactive)
2,CC(=O)/C=C/c1ccco1,-3.37% (inactive)
3,CC(C)(C)c1ccc(C=O)cc1,4.62% (inactive)
4,COCC(=O)Nc1c(I)c(C(=O)NCC(O)CO)c(I)c(C(=O)N(C)CC(O)CO)c1I (stereo not given),7.81% [at 35.3 µM] (inactive)
5,c1ccc(CNc2ncnc3nc[nH]c23)cc1,-3% (inactive)
6,COC(/C=C(\C)CCC=C(C)C)OC,-8.1% (inactive)
7,O=C(O)C(=O)Nc1cccc(-c2nn[nH]n2)c1,-2.3% [at 35.3 µM] (inactive)
8,O=C(O)c1ccccc1C(=O)Nc1ccc(S(=O)(=O)Nc2nccs2)cc1,0.0579% [at 35.3 µM] (inactive)
9,CCOC(=O)CCc1ccccc1,8.16% (inactive)
10,CCCCC/C=C/CC(=O)OC,3.34% (inactive)
11,CC(C)C(=O)c1ccccc1,-3.03% (inactive)
12,COC(OC)C(C)c1ccccc1 (stereo not given),-1.62% (inactive)
13,CCOC(=O)CC(CC(=O)OCC)(OC(C)=O)C(=O)OCC,7.88% (inactive)
14,CCC(=O)c1ccc(O)cc1,-8.6% [at 35.3 µM] (inactive)
15,C=C(C)C(=O)OCCCCCCOC(=O)C(=C)C,4.38% (inactive)
16,CC1=NN(c2ccc(S(=O)(=O)O)cc2)C(=O)C1N=Nc1ccccc1 (stereo not given),14.5% (inactive)
17,CC(=O)OC(C)c1ccccc1 (stereo not given),-9.36% (inactive)
18,C1=CCC(c2ccccc2)CC1 (stereo not given),-2.53% (inactive)
19,Cn1c(=O)c2c(ncn2CC2OCCO2)n(C)c1=O,11.1% [at 35.3 µM] (inactive)
20,CCC(O)C(C)(C)C (stereo not given),-3.79% (inactive)
